Laboratory results published in PubChem BioAssay AID1159580 (chemical genetic matrix, 2015).
About 2,000 (36%) of roughly 5,500 compounds were called active. Roughly 18% stayed inconclusive and do not appear here. Some of the results follow. A number with no mark means an inactive call. Cut-off read from the data, not from the text of the source: active = normalized growth mostly below about 0.91 (no sharp cut-off); inconclusive = no clear call, values can overlap the other calls; inactive = mostly above about 0.92.

Experiment: chemical genetic growth profiling, strain panel (AID 1159580);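 note: tested at 20 µM; growth read once vehicle control cultures reached saturation at 30 °C; 1 = growth at the plate median or of vehicle wells; lower values mean less growth of the strain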
Conditions: growth OD

Structure (SMILES): CCCC(C)C1(CC)C(=O)N=C(S)NC1=O (configuration not stated)
- normalized growth (S. cerevisiae deletion strains, locus YJR075W, strain HOC1, active compounds read low): 1
- normalized growth (S. cerevisiae deletion strains, locus YKL009W, strain mrt4, active compounds read low): 0.908
- normalized growth (S. cerevisiae deletion strains, locus YKL068W, active compounds read low): 0.947
- normalized growth (S. cerevisiae deletion strains, locus YKL085W, strain MDH1 (second series), active compounds read low): 0.309 (active)
- normalized growth (S. cerevisiae deletion strains, locus YKL085W, strain MDH1, active compounds read low): 0.309 (active)
- normalized growth (S. cerevisiae deletion strains, locus YKL160W, strain elf1, active compounds read low): 0.982
- normalized growth (S. cerevisiae deletion strains, locus YKL190W, strain CNB1, active compounds read low): 1.02
- normalized growth (S. cerevisiae deletion strains, locus YKR001C, strain vps1, active compounds read low): 0.0973 (active)
- normalized growth (S. cerevisiae deletion strains, locus YKR026C, strain gcn3, active compounds read low): 0.984
- normalized growth (S. cerevisiae deletion strains, locus YKR091W, strain srl3, active compounds read low): 1.01
- normalized growth (S. cerevisiae deletion strains, locus YLL001W, strain dnm1, active compounds read low): 0.986
- normalized growth (S. cerevisiae deletion strains, locus YLL026W, active compounds read low): 1
- normalized growth (S. cerevisiae deletion strains, locus YLL041C, strain sdh2, active compounds read low): 0.994
- normalized growth (S. cerevisiae deletion strains, locus YLR027C, strain aat2, active compounds read low): 0.998
- normalized growth (S. cerevisiae deletion strains, locus YLR039C, strain RIC1, active compounds read low): 1.06
- normalized growth (S. cerevisiae deletion strains, locus YLR058C, strain SHM2, active compounds read low): 1
- normalized growth (S. cerevisiae deletion strains, locus YLR102C, strain apc9, active compounds read low): 0.0762 (active)
- normalized growth (S. cerevisiae deletion strains, locus YLR113W, strain HOG1, active compounds read low): 0.98
- normalized growth (S. cerevisiae deletion strains, locus YLR221C, strain rsa3, active compounds read low): 0.987
- normalized growth (S. cerevisiae deletion strains, locus YLR258W, strain gsy2, active compounds read low): 1
- normalized growth (S. cerevisiae deletion strains, locus YLR262C, strain YPT6 (second series), active compounds read low): 0.918
- normalized growth (S. cerevisiae deletion strains, locus YLR262C, strain YPT6, active compounds read low): 1.01
- normalized growth (S. cerevisiae deletion strains, locus YLR268W, strain sec22, active compounds read low): 0.0785 (active)
- normalized growth (S. cerevisiae deletion strains, locus YLR320W, strain mms22, active compounds read low): 0.987
- normalized growth (S. cerevisiae deletion strains, locus YLR330W, strain CHS5, active compounds read low): 1.01
- normalized growth (S. cerevisiae deletion strains, locus YLR342W, strain FKS1 (second series), active compounds read low): 1.04
- normalized growth (S. cerevisiae deletion strains, locus YLR342W, strain FKS1, active compounds read low): 0.998
- normalized growth (S. cerevisiae deletion strains, locus YLR357W, strain rsc2, active compounds read low): 0.961
- normalized growth (S. cerevisiae deletion strains, locus YLR370C, strain arc18, active compounds read low): 0.984
- normalized growth (S. cerevisiae deletion strains, locus YLR371W, strain rom2, active compounds read low): 0.077 (active)
- normalized growth (S. cerevisiae deletion strains, locus YLR384C, strain iki3, active compounds read low): 1
- normalized growth (S. cerevisiae deletion strains, locus YLR418C, strain cdc73, active compounds read low): 0.0993 (active)
- normalized growth (S. cerevisiae deletion strains, locus YML016C, strain PPZ1, active compounds read low): 1
- normalized growth (S. cerevisiae deletion strains, locus YML032C, strain rad52, active compounds read low): 0.789 (active)
- normalized growth (S. cerevisiae deletion strains, locus YML120C, strain ndi1, active compounds read low): 0.988
- normalized growth (S. cerevisiae deletion strains, locus YML124C, strain tub3, active compounds read low): 0.113 (active)
- normalized growth (S. cerevisiae deletion strains, locus YMR058W, strain fet3, active compounds read low): 1
- normalized growth (S. cerevisiae deletion strains, locus YMR078C, strain ctf18, active compounds read low): 0.124 (active)
- normalized growth (S. cerevisiae deletion strains, locus YMR125W, strain sto1, active compounds read low): 0.974
- normalized growth (S. cerevisiae deletion strains, locus YMR129W, active compounds read low): 0.971
- normalized growth (S. cerevisiae deletion strains, locus YMR205C, strain PFK2, active compounds read low): 0.97
- normalized growth (S. cerevisiae deletion strains, locus YMR223W, strain ubp8, active compounds read low): 0.0719 (active)
- normalized growth (S. cerevisiae deletion strains, locus YMR231W, strain pep5, active compounds read low): 1
- normalized growth (S. cerevisiae deletion strains, locus YMR263W, strain SAP30, active compounds read low): 1.01
- normalized growth (S. cerevisiae deletion strains, locus YMR307W, strain GAS1, active compounds read low): 0.992
- normalized growth (S. cerevisiae deletion strains, locus YNL067W, strain RPL9B, active compounds read low): 1.01
- normalized growth (S. cerevisiae deletion strains, locus YNL071W, strain lat1, active compounds read low): 1
- normalized growth (S. cerevisiae deletion strains, locus YNL128W, strain TEP1, active compounds read low): 1
- normalized growth (S. cerevisiae deletion strains, locus YNL153C, strain GIM3, active compounds read low): 0.999
- normalized growth (S. cerevisiae deletion strains, locus YNL183C, strain NPR1, active compounds read low): 0.923
- normalized growth (S. cerevisiae deletion strains, locus YNL209W, strain ssb2, active compounds read low): 0.982
- normalized growth (S. cerevisiae deletion strains, locus YNL233W, strain BNI4, active compounds read low): 0.999
- normalized growth (S. cerevisiae deletion strains, locus YNL248C, strain rpa49, active compounds read low): 0.988
- normalized growth (S. cerevisiae deletion strains, locus YNL250W, strain rad50, active compounds read low): 0.434 (active)
- normalized growth (S. cerevisiae deletion strains, locus YNL271C, strain bni1, active compounds read low): 0.163 (active)
- normalized growth (S. cerevisiae deletion strains, locus YNL298W, strain CLA4, active compounds read low): 0.372 (active)
- normalized growth (S. cerevisiae deletion strains, locus YNL307C, strain MCK1, active compounds read low): 0.0689 (active)
- normalized growth (S. cerevisiae deletion strains, locus YNL322C, strain KRE1 (second series), active compounds read low): 0.979
- normalized growth (S. cerevisiae deletion strains, locus YNL322C, strain KRE1, active compounds read low): 1.01
- normalized growth (S. cerevisiae deletion strains, locus YNR049C, strain mso1, active compounds read low): 0.992
- normalized growth (S. cerevisiae deletion strains, locus YNR052C, strain pop2, active compounds read low): 1.01
- normalized growth (S. cerevisiae deletion strains, locus YOL006C, strain TOP1, active compounds read low): 1.03
- normalized growth (S. cerevisiae deletion strains, locus YOL012C, strain htz1): 0.212
- normalized growth (S. cerevisiae deletion strains, locus YOL147C, strain pex11, active compounds read low): 0.677 (active)
- normalized growth (S. cerevisiae deletion strains, locus YOR001W, strain rrp6, active compounds read low): 0.98
- normalized growth (S. cerevisiae deletion strains, locus YOR061W, strain CKA2, active compounds read low): 1.01
- normalized growth (S. cerevisiae deletion strains, locus YOR069W, strain VPS5, active compounds read low): 1.01
- normalized growth (S. cerevisiae deletion strains, locus YOR070C, strain gyp1, active compounds read low): 1
- normalized growth (S. cerevisiae deletion strains, locus YOR080W, strain dia2, active compounds read low): 0.989
- normalized growth (S. cerevisiae deletion strains, locus YOR083W, strain WHI5, active compounds read low): 0.988
- normalized growth (S. cerevisiae deletion strains, locus YOR106W, strain vam3, active compounds read low): 0.979
- normalized growth (S. cerevisiae deletion strains, locus YOR136W, strain idh2, active compounds read low): 0.0798 (active)
- normalized growth (S. cerevisiae deletion strains, locus YOR144C, strain elg1, active compounds read low): 1
- normalized growth (S. cerevisiae deletion strains, locus YOR184W, strain ser1, active compounds read low): 0.0729 (active)
- normalized growth (S. cerevisiae deletion strains, locus YOR231W, strain MKK1, active compounds read low): 0.994
- normalized growth (S. cerevisiae deletion strains, locus YOR265W, strain rbl2, active compounds read low): 0.986
- normalized growth (S. cerevisiae deletion strains, locus YOR270C, strain vph1, active compounds read low): 0.969
- normalized growth (S. cerevisiae deletion strains, locus YOR290C, strain snf2, active compounds read low): 0.997
- normalized growth (S. cerevisiae deletion strains, locus YOR316C, strain cot1, active compounds read low): 0.0718 (active)
- normalized growth (S. cerevisiae deletion strains, locus YPL051W, strain arl3, active compounds read low): 1
- normalized growth (S. cerevisiae deletion strains, locus YPL055C, strain LGE1, active compounds read low): 1.01
- normalized growth (S. cerevisiae deletion strains, locus YPL078C, strain atp4, active compounds read low): 0.981
- normalized growth (S. cerevisiae deletion strains, locus YPL106C, strain sse1, active compounds read low): 0.977
- normalized growth (S. cerevisiae deletion strains, locus YPL240C, strain hsp82, active compounds read low): 0.991
- normalized growth (S. cerevisiae deletion strains, locus YPL241C, strain CIN2, active compounds read low): 1.02
- normalized growth (S. cerevisiae deletion strains, locus YPL256C, strain CLN2, active compounds read low): 0.977
- normalized growth (S. cerevisiae deletion strains, locus YPR119W, strain clb2, active compounds read low): 0.101 (active)
- normalized growth (S. cerevisiae deletion strains, locus YPR141C, strain kar3, active compounds read low): 0.983
- normalized growth (S. cerevisiae deletion strains, locus YPR163C, strain tif3, active compounds read low): 0.0717 (active)
- normalized growth (S. cerevisiae deletion strains, locus YPR167C, strain met16, active compounds read low): 0.0756 (active)
- normalized growth (S. cerevisiae deletion strains, strain wtn01, active compounds read low): 0.06 (active)
- normalized growth (S. cerevisiae strains, strain wild type, active compounds read low): 1.01
